Assay results as given in the supplement of paper PMC11732987, “Enantioselective OTUD7B fragment discovery through chemoproteomics screening and high-throughput optimisation” (Communications Chemistry, 2025).

Assays:
Assay in all cases: log2 ratio of Biotin-Ahx-Ub-VS probe labelling (fragment/DMSO); higher = less target engagement (more negative = stronger competition), active = hit call of the paper (q ≤ 0.05, log2 ratio ≤ -1)
Conditions in all cases: compound concentration: 200 uM; treatment time: 3 h
[1] = target: T1, ALG13 (UniProt Q9NP73)
T1 sequence (whole entry): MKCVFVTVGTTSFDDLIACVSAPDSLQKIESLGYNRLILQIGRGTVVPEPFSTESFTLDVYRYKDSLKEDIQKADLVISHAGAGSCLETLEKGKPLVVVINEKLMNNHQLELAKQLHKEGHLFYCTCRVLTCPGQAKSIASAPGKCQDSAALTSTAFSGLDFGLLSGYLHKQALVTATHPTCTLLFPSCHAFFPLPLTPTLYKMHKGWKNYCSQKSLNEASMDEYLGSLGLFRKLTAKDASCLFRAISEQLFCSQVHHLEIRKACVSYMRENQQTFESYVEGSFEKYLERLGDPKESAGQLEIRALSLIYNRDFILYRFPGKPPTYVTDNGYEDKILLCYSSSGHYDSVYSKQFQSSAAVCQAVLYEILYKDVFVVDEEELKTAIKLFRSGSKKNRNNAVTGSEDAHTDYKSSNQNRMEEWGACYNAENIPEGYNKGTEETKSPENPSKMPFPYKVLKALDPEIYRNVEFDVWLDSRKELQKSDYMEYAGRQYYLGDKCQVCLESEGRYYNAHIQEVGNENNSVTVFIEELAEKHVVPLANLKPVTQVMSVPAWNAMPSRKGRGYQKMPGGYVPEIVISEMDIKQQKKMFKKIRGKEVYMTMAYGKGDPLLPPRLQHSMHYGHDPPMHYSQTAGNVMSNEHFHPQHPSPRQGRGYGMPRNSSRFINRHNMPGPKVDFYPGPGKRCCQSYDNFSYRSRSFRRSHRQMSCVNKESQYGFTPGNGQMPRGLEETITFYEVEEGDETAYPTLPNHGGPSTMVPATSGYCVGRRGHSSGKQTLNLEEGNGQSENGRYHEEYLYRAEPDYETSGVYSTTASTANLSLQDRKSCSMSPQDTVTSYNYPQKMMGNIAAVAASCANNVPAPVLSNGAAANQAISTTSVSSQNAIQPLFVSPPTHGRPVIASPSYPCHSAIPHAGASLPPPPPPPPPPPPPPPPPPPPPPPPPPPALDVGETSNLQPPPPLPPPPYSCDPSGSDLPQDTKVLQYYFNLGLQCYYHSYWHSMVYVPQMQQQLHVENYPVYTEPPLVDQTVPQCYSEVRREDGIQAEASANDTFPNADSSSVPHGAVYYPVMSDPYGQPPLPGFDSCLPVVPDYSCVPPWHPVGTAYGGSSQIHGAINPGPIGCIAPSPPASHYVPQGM
Summary of the method: (§1)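 Fragment (200 µM) or vehicle was incubated for 3 h with triplicate HEK293T lysate samples of 495 µg, which were then treated with Biotin-Ahx-Ub-VS at 0.5 µM final for 1 h. Labelled DUBs were enriched on NeutrAvidin, digested with LysC and trypsin, and analysed by diaPASEF LC-MS/MS. Values are average log2 fragment/vehicle ratios from an unpaired t-test on global-median-normalised Spectronaut label-free quantities, using proteins with ≥2 unique peptides.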

[2] = target: ATXN3 (UniProt P54252)
Summary of the method: as §1

[3] = target: T2, BAP1 (UniProt Q92560)
T2 sequence (whole entry): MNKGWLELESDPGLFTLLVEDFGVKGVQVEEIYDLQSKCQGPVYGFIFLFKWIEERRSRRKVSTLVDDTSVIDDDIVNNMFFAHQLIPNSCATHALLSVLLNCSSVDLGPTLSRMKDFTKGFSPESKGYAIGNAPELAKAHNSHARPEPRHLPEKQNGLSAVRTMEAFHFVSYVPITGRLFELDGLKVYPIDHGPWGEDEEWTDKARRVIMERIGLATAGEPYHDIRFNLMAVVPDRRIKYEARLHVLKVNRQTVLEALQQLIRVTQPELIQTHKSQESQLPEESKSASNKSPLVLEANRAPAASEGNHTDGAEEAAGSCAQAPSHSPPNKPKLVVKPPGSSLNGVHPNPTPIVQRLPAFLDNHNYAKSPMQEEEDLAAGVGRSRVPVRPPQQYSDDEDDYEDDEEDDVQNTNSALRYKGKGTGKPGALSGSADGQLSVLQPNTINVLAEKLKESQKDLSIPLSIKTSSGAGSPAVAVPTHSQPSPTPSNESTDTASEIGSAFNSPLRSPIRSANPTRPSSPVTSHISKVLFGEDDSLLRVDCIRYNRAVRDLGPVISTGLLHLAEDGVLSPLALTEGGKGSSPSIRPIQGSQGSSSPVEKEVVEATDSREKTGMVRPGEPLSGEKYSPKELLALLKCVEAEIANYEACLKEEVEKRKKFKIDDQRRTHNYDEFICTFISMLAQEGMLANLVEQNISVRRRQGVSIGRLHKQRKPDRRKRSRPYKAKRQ
Summary of the method: as §1

[4] = target: EIF3F (UniProt O00303)
Summary of the method: as §1

[5] = target: EIF3H (UniProt O15372)
Summary of the method: as §1

[6] = target: T3, FAM105A (UniProt Q9NUU6)
T3 sequence (whole entry): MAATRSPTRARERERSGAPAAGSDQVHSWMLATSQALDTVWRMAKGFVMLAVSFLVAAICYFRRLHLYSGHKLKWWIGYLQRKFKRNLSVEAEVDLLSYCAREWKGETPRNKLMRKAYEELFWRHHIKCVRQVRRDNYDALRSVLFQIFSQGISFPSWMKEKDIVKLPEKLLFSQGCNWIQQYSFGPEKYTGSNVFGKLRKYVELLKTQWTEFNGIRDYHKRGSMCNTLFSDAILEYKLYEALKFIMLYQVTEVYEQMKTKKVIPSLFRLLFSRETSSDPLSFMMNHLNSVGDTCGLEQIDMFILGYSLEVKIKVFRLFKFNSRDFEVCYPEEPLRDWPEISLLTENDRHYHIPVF
Summary of the method: as §1

[7] = target: OTUB1 (UniProt Q96FW1)
Summary of the method: as §1

[8] = target: T4, OTUD4 (UniProt Q01804)
T4 sequence (whole entry): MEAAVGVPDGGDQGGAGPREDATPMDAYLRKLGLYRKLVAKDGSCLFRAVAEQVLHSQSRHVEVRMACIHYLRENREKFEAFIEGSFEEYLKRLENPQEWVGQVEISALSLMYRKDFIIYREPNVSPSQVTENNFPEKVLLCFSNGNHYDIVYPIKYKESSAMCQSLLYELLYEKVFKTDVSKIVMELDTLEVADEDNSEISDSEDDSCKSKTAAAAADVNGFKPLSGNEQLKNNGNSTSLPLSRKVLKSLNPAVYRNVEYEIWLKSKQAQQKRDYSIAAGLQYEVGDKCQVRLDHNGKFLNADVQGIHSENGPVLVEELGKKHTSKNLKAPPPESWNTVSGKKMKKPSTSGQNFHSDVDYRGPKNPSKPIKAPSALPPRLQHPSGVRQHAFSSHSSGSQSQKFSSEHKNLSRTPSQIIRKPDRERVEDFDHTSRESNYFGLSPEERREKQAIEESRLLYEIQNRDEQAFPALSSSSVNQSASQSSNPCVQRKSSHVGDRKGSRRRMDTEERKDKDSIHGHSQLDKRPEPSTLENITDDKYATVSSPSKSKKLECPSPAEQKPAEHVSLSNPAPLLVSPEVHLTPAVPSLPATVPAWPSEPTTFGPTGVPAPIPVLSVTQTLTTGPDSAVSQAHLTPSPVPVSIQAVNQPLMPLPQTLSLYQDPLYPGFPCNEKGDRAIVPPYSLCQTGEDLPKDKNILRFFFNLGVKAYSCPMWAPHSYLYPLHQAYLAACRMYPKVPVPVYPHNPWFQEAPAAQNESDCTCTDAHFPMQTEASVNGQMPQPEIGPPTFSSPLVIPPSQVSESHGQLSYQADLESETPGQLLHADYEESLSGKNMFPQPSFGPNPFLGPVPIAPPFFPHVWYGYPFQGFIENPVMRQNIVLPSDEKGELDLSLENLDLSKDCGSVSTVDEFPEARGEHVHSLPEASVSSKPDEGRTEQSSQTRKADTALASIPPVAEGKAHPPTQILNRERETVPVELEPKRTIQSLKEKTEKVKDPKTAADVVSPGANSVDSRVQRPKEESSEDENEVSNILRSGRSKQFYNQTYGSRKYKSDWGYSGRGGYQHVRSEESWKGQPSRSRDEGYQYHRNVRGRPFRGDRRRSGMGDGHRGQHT
Summary of the method: as §1

[9] = target: T5, OTUD5 (UniProt Q96G74)
T5 sequence (whole entry): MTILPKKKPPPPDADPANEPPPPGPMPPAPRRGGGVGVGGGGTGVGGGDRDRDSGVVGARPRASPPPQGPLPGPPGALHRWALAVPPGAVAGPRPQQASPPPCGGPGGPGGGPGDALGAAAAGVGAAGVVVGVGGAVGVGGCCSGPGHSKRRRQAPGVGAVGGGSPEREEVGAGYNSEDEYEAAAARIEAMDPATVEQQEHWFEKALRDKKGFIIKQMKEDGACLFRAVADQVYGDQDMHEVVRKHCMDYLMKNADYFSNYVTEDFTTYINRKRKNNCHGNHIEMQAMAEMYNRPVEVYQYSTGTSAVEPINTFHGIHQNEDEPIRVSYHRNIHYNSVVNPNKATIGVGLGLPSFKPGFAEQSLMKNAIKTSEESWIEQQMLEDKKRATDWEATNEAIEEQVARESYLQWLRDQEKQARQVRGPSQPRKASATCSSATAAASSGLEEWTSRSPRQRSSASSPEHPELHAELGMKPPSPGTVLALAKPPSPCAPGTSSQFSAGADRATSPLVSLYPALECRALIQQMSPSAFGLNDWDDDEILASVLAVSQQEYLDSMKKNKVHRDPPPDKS
Summary of the method: as §1

Measured: log2 ratio of Biotin-Ahx-Ub-VS probe labelling

Chain of ATXN3 (P54252 whole entry): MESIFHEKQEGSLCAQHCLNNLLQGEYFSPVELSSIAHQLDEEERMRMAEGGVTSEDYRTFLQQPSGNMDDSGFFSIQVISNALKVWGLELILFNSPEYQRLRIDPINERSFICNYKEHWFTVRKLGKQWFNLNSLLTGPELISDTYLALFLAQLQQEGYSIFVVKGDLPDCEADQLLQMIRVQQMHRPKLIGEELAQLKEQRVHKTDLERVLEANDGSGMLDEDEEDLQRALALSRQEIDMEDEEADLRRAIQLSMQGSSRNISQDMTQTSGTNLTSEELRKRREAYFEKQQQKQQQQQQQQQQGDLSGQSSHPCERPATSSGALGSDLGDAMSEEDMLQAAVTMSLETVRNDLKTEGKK
Chain of EIF3F (O00303 whole entry): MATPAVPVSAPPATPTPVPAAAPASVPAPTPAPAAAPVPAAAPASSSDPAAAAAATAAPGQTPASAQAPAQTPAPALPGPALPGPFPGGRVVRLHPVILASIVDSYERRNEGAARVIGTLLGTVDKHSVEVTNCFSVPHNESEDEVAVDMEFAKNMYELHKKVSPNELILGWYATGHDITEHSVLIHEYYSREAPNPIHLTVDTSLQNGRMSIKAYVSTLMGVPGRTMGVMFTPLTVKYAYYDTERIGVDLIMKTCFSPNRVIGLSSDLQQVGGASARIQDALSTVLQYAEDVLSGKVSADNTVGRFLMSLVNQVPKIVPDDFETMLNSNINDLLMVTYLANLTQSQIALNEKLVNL
Chain of EIF3H (O15372 whole entry): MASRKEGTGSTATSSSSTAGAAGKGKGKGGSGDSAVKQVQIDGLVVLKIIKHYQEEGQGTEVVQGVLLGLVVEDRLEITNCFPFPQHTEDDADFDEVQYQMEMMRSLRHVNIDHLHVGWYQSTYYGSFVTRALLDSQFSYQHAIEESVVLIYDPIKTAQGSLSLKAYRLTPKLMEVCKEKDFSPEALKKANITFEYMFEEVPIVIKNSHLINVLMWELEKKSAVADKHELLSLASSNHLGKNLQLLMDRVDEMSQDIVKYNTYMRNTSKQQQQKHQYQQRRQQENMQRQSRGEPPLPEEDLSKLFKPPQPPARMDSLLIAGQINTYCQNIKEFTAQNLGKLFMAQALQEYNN
Chain of OTUB1 (Q96FW1 whole entry): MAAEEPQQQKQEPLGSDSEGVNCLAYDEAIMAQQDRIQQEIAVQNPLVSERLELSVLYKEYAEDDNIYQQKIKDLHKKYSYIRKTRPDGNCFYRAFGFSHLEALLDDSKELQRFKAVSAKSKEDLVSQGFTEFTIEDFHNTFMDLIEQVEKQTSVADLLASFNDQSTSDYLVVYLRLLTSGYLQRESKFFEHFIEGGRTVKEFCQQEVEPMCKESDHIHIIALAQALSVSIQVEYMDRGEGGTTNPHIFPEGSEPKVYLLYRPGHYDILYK

O=C(CCl)Nc1ccc(F)cc1F
active: [3] -2.82
inactive: [1] 0.182 | [2] -0.351 | [4] -0.155 | [5] 0.108 | [6] 0.102 | [7] -0.293 | [8] -0.268 | [9] -0.5

Cc1ccc(C)c(Oc2ccc(CNC(=O)CCl)cn2)c1.Cl
active: [3] -3.94
inactive: [1] -0.222 | [2] -0.48 | [4] -0.169 | [5] 0.199 | [6] -0.149 | [7] 0.0499 | [8] -0.382 | [9] -0.697

O=C(CCl)Nc1ccc(Cl)c(F)c1
active: [2] -1.07 | [3] -3.03 | [8] -1.33
inactive: [1] 0.149 | [4] -0.0742 | [5] 0.246 | [6] -0.175 | [7] -0.259 | [9] -0.992

O=C(CCl)NCCC1COCCO1 (stereo not given)
active: [3] -1.01
inactive: [1] -0.267 | [2] -0.282 | [4] -0.44 | [5] 0.24 | [6] -0.278 | [7] -0.233 | [8] -0.214 | [9] -0.165

Cc1nnc(C(NC(=O)CCl)c2ccccc2)n1C (stereo not given)
inactive: [1] -0.558 | [2] 0.355 | [3] 0.428 | [4] 0.534 | [5] 0.24 | [6] 0.549 | [7] -0.00852 | [8] 0.483 | [9] 0.385

Cc1cc(Cl)ccc1NC(=O)CCl
inactive: [1] -0.00605 | [2] -0.0857 | [4] 0.0767 | [5] 0.0385 | [6] 0.174 | [7] -0.116 | [8] -0.0791 | [9] -0.0787
active: [3] -3.02

Cc1ccc(N(CCC#N)C(=O)CCl)cc1C
inactive: [1] -0.389 | [2] -0.353 | [3] -0.735 | [4] -0.396 | [5] 0.219 | [6] -0.314 | [7] -0.139 | [9] -0.661
active: [8] -1.93

O=C(CCl)Nc1cccc2ncccc12
active: [3] -3.71
inactive: [1] -0.13 | [2] 0.14 | [4] 0.254 | [5] -0.273 | [6] -0.205 | [7] 0.156 | [8] -0.176 | [9] -0.516

CC(NC(=O)CCl)c1csc(-c2ccccc2)n1.Cl (stereo not given)
inactive: [1] 0.0117 | [2] -0.556 | [4] -0.0347 | [5] -0.03 | [6] 0.268 | [7] -0.0384 | [9] -0.527
active: [3] -3.84 | [8] -1.31

Cc1cccc(NC(=O)[C@@H]2CCCN2C(=O)CCl)n1
inactive: [1] 0.103 | [2] -0.532 | [3] -0.719 | [4] -0.372 | [5] 0.0856 | [6] 0.18 | [7] -0.512 | [8] -0.432 | [9] -0.514

O=C(CCl)N1CCN(c2nc3ccccc3o2)CC1
active: [2] -1.05 | [3] -1.05
inactive: [1] 0.254 | [4] -0.704 | [5] -0.664 | [6] 0.0333 | [7] 0.0507 | [8] -0.141 | [9] -0.83

COc1ccc(CN(C)C(=O)CCl)cc1
inactive: [1] -0.466 | [2] -0.667 | [4] -0.171 | [5] 0.0709 | [6] 0.32 | [7] -0.0239 | [8] -0.413 | [9] -0.536
active: [3] -1.65

O=C(CCl)NCCc1ccc(F)cc1
inactive: [1] -0.037 | [2] -0.166 | [4] 0.0338 | [5] 0.194 | [6] -0.364 | [7] -0.291 | [8] -0.143 | [9] -0.544
active: [3] -1.07

Cc1cnc2[nH]cc(CCNC(=O)CCl)c2c1
active: [3] -1
inactive: [1] -0.0473 | [2] -0.0726 | [4] -0.228 | [5] 0.13 | [6] -0.55 | [7] 0.0416 | [8] -0.139 | [9] -0.26

CNC(=O)C1CCN(C(=O)CCl)CC1
inactive: [1] 0.0075 | [2] -0.0902 | [3] -0.309 | [4] -0.0903 | [5] 0.232 | [6] 0.31 | [7] -0.105 | [8] 0.0041 | [9] -0.381
